Data from the supplement of paper PMC5662767.

System: Drosophila S2 cl14 SmoIP sensor cells
Test: normalized SmoIP GFP fluorescence (untreated unstimulated = 0%, untreated Hh-stimulated = 100%); higher = more Smo activation sensor fluorescence
Details: stimulation: mock conditioned medium (-Hh); compound concentration: 2 uM; 24 h
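Further: flow cytometry read-out as median GFP intensity of gated cells, compounds added 30 min before Hh-conditioned or mock medium, mock-treated cells serving as unstimulated baseline.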

Point of comparison: `COCCCC/C(=N\OCCN)c1ccc(C(F)(F)F)cc1` [Fluvoxamine-maleate], “normalized SmoIP GFP fluorescence” value 11%. Against it:
- CCN(CC)CC(=O)Nc1c(C)cccc1C [Lidocaine] — lower, 2.97%
- C=CC(=O)Nc1cccc(Sc2nc(Nc3ccc(N4CCN(C)CC4)cc3)ncc2Cl)c1 — higher, 36.2%
- NC(=O)c1cn(Cc2c(F)cccc2F)nn1 [Rufinamide] — lower, 1.89%
- Clc1ccc(C2(c3ccc(-c4cn[nH]c4)cc3)CCNCC2)cc1 — higher, 17.1%
- COc1ccc(S(=O)(=O)N(C(C)=O)c2ccccc2/C=C/c2cc[n+]([O-])cc2)cc1 — lower, 1.03%
- Nc1ncn([C@H]2C[C@H](O)[C@@H](CO)O2)c(=O)n1 [Decitabine] — higher, 25.6%
- COc1c(C)c2c(c(O)c1C/C=C(\C)CCC(=O)OCCN1CCOCC1)C(=O)OC2 [Mycophenolate-mofetil-(CellCept)] — lower, 5.98%
- Cc1cc(NC(=O)Nc2ccc(N(C)C)cc2)c2cc(F)cc(F)c2n1 — higher, 24.9%
- CCOC(=O)Nc1cc(-c2ccc(C)c(NS(C)(=O)=O)c2)nn2c(C)nnc12 [bromosporine] — higher, 49.9%
- N=C(N)Nc1ccc(C(=O)Oc2ccc3cc(C(=N)N)ccc3c2)cc1 [Nafamostat-mesylate] — higher, 16.2%
- Cc1ccc(-n2nc(C(C)(C)C)cc2NC(=O)Nc2ccc(OCCN3CCOCC3)c3ccccc23)cc1 [BIRB-796-(Doramapimod)] — higher, 72.2%
- OC[C@H]1O[C@@H](c2ccc(Cl)c(Cc3ccc(O[C@H]4CCOC4)cc3)c2)[C@H](O)[C@@H](O)[C@@H]1O — lower, -7.78%
- O=C(c1cc(Cc2n[nH]c(=O)c3ccccc23)ccc1F)N1CCN(C(=O)C2CC2)CC1 [AZD2281(Olaparib)] — lower, 1.35%
- C[C@]12CC[C@@H]3c4ccc(O)cc4C[C@@H](CCCCCCCCC[S+]([O-])CCCC(F)(F)C(F)(F)F)[C@H]3[C@@H]1CC[C@@H]2O (some centres undefined) [Fulvestrant] — higher, 12.4%
- C[C@]12CC[C@@H]3c4ccc(O)cc4CC[C@H]3[C@@H]1CCC2=O [Estrone] — lower, 5.12%
- Cc1cn([C@H]2C=C[C@@H](CO)O2)c(=O)[nH]c1=O [Stavudine] — lower, -2.1%
- COC(=O)N[C@H](C(=O)N[C@@H](Cc1ccccc1)[C@@H](O)CN(Cc1ccc(-c2ccccn2)cc1)NC(=O)[C@@H](NC(=O)OC)C(C)(C)C)C(C)(C)C [Atazanavir] — lower, -0.0496%
- Cc1[nH]c2ccccc2c1CCNCc1ccc(/C=C/C(=O)NO)cc1 — higher, 81.3%
- C[C@]12C=CC(=O)N[C@@H]1CC[C@@H]1[C@@H]2CC[C@]2(C)[C@@H](C(=O)Nc3cc(C(F)(F)F)ccc3C(F)(F)F)CC[C@@H]12 [Dutasteride] — lower, 4.26%
- N#C/C(=C\c1ccc(O)c(O)c1)C(=O)NCc1ccccc1 — lower, 9.54%
- CC(C)C[C@H](NC(=O)[C@@H](NC(=O)c1cccc(-c2ccccc2)n1)[C@@H](C)O)B(O)O — higher, 64.4%
- CN(C)CCc1c[nH]c2ccc(Cn3cncn3)cc12 [Rizatriptan-Benzoate(Maxalt)] — lower, -0.265%
- C[C@H](NCc1ccc(OCc2cccc(F)c2)cc1)C(N)=O [Safinamide-mesilate] — lower, 4.04%
